A selection: hits, their analogues and other compounds. The true share with any hit is near 3.1%.
Tau ThT inhib: tau fibrillization inhibition (ThT binding) | recombinant tau K18 P301L, heparin-induced fibrillization, ThT fluorescence | 270,000 tested, 2.1% active | Potency, µM (doses to about 57.4 µM), without a hit: top-dose activity, negative = inhibition, hits mostly inhibitors; note: nearly all actives have a fitted effect of over 55% in size
Target sequence (P10636 561-689 P618L limits assumed): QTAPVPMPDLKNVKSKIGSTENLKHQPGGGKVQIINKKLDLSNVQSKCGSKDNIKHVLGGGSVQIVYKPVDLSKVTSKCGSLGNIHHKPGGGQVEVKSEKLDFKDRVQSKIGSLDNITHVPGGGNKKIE
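Using a mix of unlabeled (15 uM) and Alexa 594-labeled (0.24 uM) tau K18 P301L, heparin-triggered fibrillization over 6 hr at 37 C was scored by ThT fluorescence.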
RGS12 GoLoco inh: blocks human Gai1 binding to RGS12 GoLoco peptide, red readout; Potency, µM (doses to about 61.6 µM), without a hit: at the top dose activity, negative = inhibition, actives largely listed as inhibitors; 230,000 tested, 0.44% active; AID 880; Gai1:RGS12 GoLoco peptide FP, rhodamine, 10 min; active = well fitted inhibition curve with a large enough effect, not every such curve was filed as active; inactive = no such curve, though single readings can be large or run the other way; note: nearly all actives have a fitted effect of over 30% in size
TRb SRC2 PPI: inhibitors of human thyroid hormone receptor beta-SRC2 interaction; TRbeta-SRC2 peptide binding, fluorescence polarization; receptor liganded with 1 µM T3; Potency, µM (series often up to 106 µM), for inactives: at the top dose activity change, negative = inhibition, actives largely listed as inhibitors; 280,000 tested, 0.065% active; AID 1469;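 note: plate controls were bound peptide for no effect and peptide without receptor for full effect; nearly all actives have a fitted effect of over 50% in size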
Target sequence (P10828 whole entry, looked up): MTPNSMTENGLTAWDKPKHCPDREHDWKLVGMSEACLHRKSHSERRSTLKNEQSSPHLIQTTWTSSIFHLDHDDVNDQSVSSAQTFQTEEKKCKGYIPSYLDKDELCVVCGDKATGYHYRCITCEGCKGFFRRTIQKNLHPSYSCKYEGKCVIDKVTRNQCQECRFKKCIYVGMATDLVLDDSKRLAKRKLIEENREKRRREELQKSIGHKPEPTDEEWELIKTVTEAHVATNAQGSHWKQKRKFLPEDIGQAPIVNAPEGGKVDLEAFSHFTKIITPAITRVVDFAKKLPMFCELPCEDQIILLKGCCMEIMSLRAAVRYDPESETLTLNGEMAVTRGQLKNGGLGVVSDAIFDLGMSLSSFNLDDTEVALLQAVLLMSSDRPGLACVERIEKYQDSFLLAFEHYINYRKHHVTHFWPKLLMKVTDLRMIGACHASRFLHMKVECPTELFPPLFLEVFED
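Fluorescence polarization of 20 nM Texas Red SRC2 peptide with 0.6 uM human TRb ligand-binding domain, in Tris buffer with 1uM T3 and 5% DMSO. Incubated 5 hr ambient; normalized to unbound and bound controls.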
TR SRC2 fluor cs: counter-screen for TRb-SRC2 inhibitors: fluorescence interference. AID 1479. 280,000 tested, 0.29% active. TRb/SRC2 Texas Red total fluorescence interference. Potency, µM (series often up to 106 µM), for the others: at the top dose fluorescence change, negative = quenching; active = well fitted curve in either direction with a large enough effect; inconclusive = small, poorly fitted or top-dose-only effect
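Flags fluorescent or light-absorbing compounds by total fluorescence, S + 2P, at 555 nm excitation and 632 nm emission. Mixture: 20 nM Texas Red SRC2 peptide, 0.6 uM human TRb LBD, 1 uM T3, 5% DMSO; compound exposure 5 h at ambient temperature.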
Tau fibril FP: inhibitors of human tau fibril formation; P10636; K18 P301L tau heparin fibrillization, Alexa594 FP, 6 h; Potency, µM (highest dose often 57.7 µM), for the others: at the highest dose activity, negative = inhibition, actives largely listed as inhibitors; 280,000 tested, 0.39% active; AID 1468; note: nearly all actives have a fitted effect of over 55% in size
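Steps: dispense K18 P301L tau (15 uM plus 0.24 uM Alexa 594 tracer, final) in pH 7 sodium acetate; add compound; add heparin (20 uM final); incubate 6 hr, 37 C; add ThT (30 uM final); after 1 hr ambient, read FP.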
Tau fluor cs: counter-screen for tau fibril formation inhibitors; tau K18 P301L Alexa594 fluorescence, heparin fibrillization; Potency, µM (series often up to 57.7 µM), without a hit: top-dose activity change, negative = decrease; 280,000 tested, 0.93% active; note: nearly all actives have a fitted effect of over 55% in size
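Human tau K18 P301L (15 uM unlabeled, 0.24 uM Alexa 594-labeled) in 100 mM sodium acetate pH 7 with 20 uM heparin, 6 hr at 37 C. ThT 30 uM added, 1 hr ambient; Alexa 594 FP and total fluorescence read at 555/632 nm.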
Starred values were filed as active, the others as inactive; ? = inconclusive; / = no result given; ! = repeats disagree; [ ] = another dose, or the depositor's remark. Unless noted, calls come from the whole dose curve; as a rule, active = well fitted curve in the direction sought with a large enough effect; inconclusive = small, poorly fitted or top-dose-only effect, or another doubt; inactive = no such curve, though single readings can be large; an effect the other way counts as inactive or inconclusive. Unless noted, % is set by controls: 0 for no effect and ±100 for the full control effect; potency is the fitted concentration of half-maximal effect.

SMILES	Tau ThT inhib	RGS12 GoLoco inh	TRb SRC2 PPI	TR SRC2 fluor cs	Tau fibril FP	Tau fluor cs
Cc1cccc(N2C(=O)NC(=O)/C(=C\c3cnc(-c4ccccc4)nc3)C2=O)c1	5%	28%	-30%[53 µM]	1.3µM*[quencher]	4%	2%
C=CCN1C(=O)NC(=O)/C(=C/c2cc3c4c(c2)CCCN4CCC3)C1=O	18µM*	205%	0%	-1%	?	-29%
O=C1NC(=O)N(Cc2ccc(F)cc2)C(=O)/C1=C\c1ccc(N2CCCC2)cc1	25µM*	67%	20%	18%	-5%	29%
c1ccc2c(N3CCNCC3)nsc2c1	22µM*	15%	2%	-3%	?	-22%
CC(C)C[C@H]1C(=O)N2CCC[C@@H]2[C@]2(O)O[C@](NC(=O)[C@@H]3C=C4c5cccc6[nH]c(Br)c(c56)C[C@H]4N(C)C3)(C(C)C)C(=O)N12	?	3%	1%	-1%	4%	?
CN(C)C1C(=O)C(C(N)=O)C(=O)C2(O)C(=O)C3C(=O)c4c(O)cccc4C(C)(O)C3C(O)C12 (stereo not drawn)	4.5µM*	-24%	18%	28µM*[quencher]	20µM*	?
COc1ccc(C[C@H]2NC[C@H](O)[C@@H]2OC(C)=O)cc1	-8%	7%	1%	-4%	-13%	-7%
CCC(C(=O)Nc1ccccc1F)N1C(=O)CN=C(c2ccccc2)c2ccccc21 (stereo not drawn)	-16%	/	4%	-1%	4%	-10%
COc1c(C)cc(Br)cc1C(=O)Nc1ccc(-c2nc3ncccc3o2)cc1	?	/	6%	5%	-4%	-16%
Cc1ccc(CCNC(=O)C2CCCN(Cc3nc(-c4cccc(Cl)c4)oc3C)C2)cc1 (stereo not drawn)	?	/	-9%	-5%	9%	-12%
C[C@H]1OC[C@@H](C[N+](C)(C)C)O1	-14%	4µM*	7%	0%	-12%	-13%
CCOc1ccc(N2C(=O)NC(=O)/C(=C\c3cc(OC)c(OC)cc3[N+](=O)[O-])C2=O)cc1	14µM*	-20%	1%	-2%	?	-24%
C[C@@H]1C[C@H]2OC(=O)C3(CO3)[C@H]2[C@H](O)[C@]2(C)C(=O)C3OC3[C@@H]12 (stereo partly drawn)	?	4%	1%	-2%	?	-8%
CC1=C[C@@H]2c3cccc4[nH]cc(c34)C[C@H]2N(C)C1	16µM*	-11%	-3%	5%	-14%	?
N/C(=N\[N+](=O)[O-])NCCCC(NC(=O)CNC(=O)c1ccccc1)C(=O)O (stereo not drawn)	1%	4%	-13%	-2%	1%	9%
O=C1NO[C@@H]2CN[C@@H](C(=O)O)[C@H]12	-7%	-4%	-5%	-6%	-2%	-11%
CC(C)[C@@]1(NC(=O)[C@@H]2C=C3c4cccc5[nH]cc(c45)C[C@H]3N(C)C2)O[C@@]2(O)[C@@H]3CCCN3C(=O)[C@H](Cc3ccccc3)N2C1=O	13µM*	-13%	?	28%	?	?
CCCCCCC[n+]1ccc(-c2cc[n+](CCCCCCC)cc2)cc1	0%	7.9µM*!	3%	-3%	?	8%
COc1ccc(N2C(=O)/C(=C/c3cccs3)C(=O)NC2=S)cc1	/	11%	17%	9%	6%	2%
CC(=O)O[C@H]1C(=O)[C@@]2(C)C([C@H](OC(=O)c3ccccc3)[C@]3(O)C[C@H](OC(=O)[C@H](O)[C@@H](NC(=O)c4ccccc4)c4ccccc4)C(C)=C1C3(C)C)[C@]1(OC(C)=O)CO[C@@H]1C[C@@H]2OC(=O)[C@H](C)NC(=O)c1ccc(-c2c3ccc(=O)cc-3oc3cc(O)ccc23)c(C(=O)O)c1 (stereo partly drawn)	?	2µM*	-1%[11.2 µM]	20%[11.2 µM]	-3%[11.6 µM]	?
CCn1c(O)c(N=Nc2ccc(S(=O)(=O)N3CCOCC3)cc2)c(=O)n(CC)c1=S	8.9µM*	10%	1%	-2%	-12%	-28%
COc1ccc(CN2C(=O)NC(=O)/C(=C/c3ccc([N+](=O)[O-])s3)C2=O)cc1	7.9µM*	41%	16%	-3%	25µM*	?
CN1Cc2ccccc2[C@@H]2c3cccc4[nH]cc(c34)C[C@H]21	11µM*	44%	-4%	?	?	?
COc1ccc(-n2c(/C=C\c3ccccc3F)nc3ccccc3c2=O)cc1OC	4%	/	-6%	-3%	-8%	-1%
COc1cc2[nH]c(=O)n(-c3ccccc3)c(=O)c2cc1OC	-6%	1%	-1%	-1%	-6%	3%
SMILES	Tau ThT inhib	RGS12 GoLoco inh	TRb SRC2 PPI	TR SRC2 fluor cs	Tau fibril FP	Tau fluor cs
CP(C)(=O)CCC(=O)O	14%	15%	-19%	1%	2%	14%
S=c1[nH]c2cc(Br)cnc2[nH]1	32µM*	-6%	-2%	1%	?	-15%
CN1CC[C@@]2(C)c3cc(O)ccc3N(C)C12 (stereo partly drawn)	7.1µM*	-37%	?	-9%	8.9µM*	?
CN1C[C@H](CO)C=C2c3cccc4[nH]cc(c34)C[C@H]21	?	13µM*	-5%	0%	?	?
CCCC(=O)O[C@@H]1[C@@H](C)[C@@]2(O)[C@@H](C=C(CO)C[C@@]3(O)C(=O)C(C)=C[C@@H]23)[C@@H]2C(C)(C)[C@]12OC(=O)CCC	/	/	4%	-4%	/	/
Cc1cccc(N2C(=O)NC(=O)/C(=C\c3ccc(N4CCOCC4)cc3)C2=O)c1	?	20%	-2%	3%	4%	-12%
O=C(O)CCn1cc(C=C2C(=O)NC(=S)NC2=O)c(-c2cc3ccccc3oc2=O)n1	10%	140%	8%	-1%	6%	14%
N[C@@H](CCl)C(=O)O	-7%	9%	-2%	-3%	3%	-1%
O=C1c2ccccc2C(=O)c2ccccc21	7%	-1%	-5%[201 µM]	-4%[201 µM]	-1%	-3%
CCCc1cc2c(n1Cc1ccco1)C(C)C1CN(C(=O)c3ccccc3)C(C)(C(=O)OC)C21 (stereo not drawn)	22µM*	56%	13%	1%	?	-12%
C=C1N2CCC(CC2)C1(O)c1ccc(C)cc1 (stereo not drawn)	-13%	-15%	2%	3%	-3%	-8%
COc1ccc(-n2cnc3cc(C(=O)N4CCC5(CC4)OCCO5)ccc32)cc1	-5%	10%	2%	0%	-2%	-7%
Clc1cccc2ccccc12	/	5%	12%	-2%	/	/
CCn1c(NN=O)nc2ccccc21	28µM*	5%	1%[53 µM]	-2%[53 µM]	-2%	-11%
Cc1ccc(N2C(=O)NC(=O)/C(=C\c3ccc([N+](=O)[O-])o3)C2=O)cc1	22µM*	194%	16%	19%	?	-15%
COc1cccc(CN2C(=O)C3(SCC(=O)N3c3ccc(C)c(Cl)c3)c3ccccc32)c1 (stereo not drawn)	?	/	-8%	-1%	-11%	-15%
O=C(CN1CCN(Cc2cccc(Cl)c2)C1=O)N1CCC2(CC1)OCCO2	-12%	-3%	2%	4%	5%	-10%
Nc1c(C(=O)Nc2ccc(Cl)c(C(F)(F)F)c2)sc2nc3c(cc12)N1CCC3CC1	?	/	2%	-11%	?	5µM*[quencher]
CCOC(=O)c1ccc(N=C(c2ccccc2)c2c(O)n(C)c(=O)n(C)c2=O)cc1	?	7%	7%	-2%	-11%	-13%

Source: PubChem BioAssay
